PubChem BioAssay AID1159580 (chemical genetic matrix, 2015)
“And” between values parts separate entries of the source, which are not always exact repeats. Identical values can stand only once. Screen size: about 5,500 compounds; about 2,000 (36%) were called active. Inconclusive results (about 18%) are left out. No stated cut-off is given here; in the data, active means normalized growth mostly below about 0.91 (no sharp cut-off); inconclusive means no clear call, values can overlap the other calls; inactive means mostly above about 0.92. The list shows a part of the results.

Test: chemical genetic growth profiling, strain panel (AID 1159580);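 further: tested at 20 µM; growth read once vehicle control cultures reached saturation at 30 °C; 1 = growth at the plate median or of vehicle wells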
Settings: S. cerevisiae deletion strains, growth OD

Measured: normalized growth

CCOC(N)=O
inactive: locus YAL013W, strain DEP1, stronger effect = lower value 0.999 | locus YAL021C, strain ccr4, stronger effect = lower value 0.989 | locus YAL026C, strain drs2, stronger effect = lower value 1 | locus YAL030W, strain snc1, stronger effect = lower value 0.994 | locus YBL061C, strain skt5, stronger effect = lower value 0.997 | locus YBR009C, strain hhf1, stronger effect = lower value 0.987 | locus YBR021W, strain FUR4, stronger effect = lower value 0.97 | locus YBR023C, strain chs3, stronger effect = lower value 0.993 | locus YBR171W, strain sec66, stronger effect = lower value 0.99 | locus YBR229C, strain ROT2, stronger effect = lower value 0.999 | locus YBR231C, strain swc5, stronger effect = lower value 0.995 | locus YBR279W, strain paf1, stronger effect = lower value 0.991 | locus YCL011C, strain gbp2, stronger effect = lower value 0.988 | locus YCL016C, strain dcc1, stronger effect = lower value 1 | locus YCL029C, strain bik1, stronger effect = lower value 1.01 | locus YCL061C, strain MRC1, stronger effect = lower value 0.995 | locus YCL069W, strain vba3, stronger effect = lower value 0.997 | locus YCR088W, strain abp1, stronger effect = lower value 1 | locus YDL005C, strain med2, stronger effect = lower value 0.986 | locus YDL035C, strain GPR1, stronger effect = lower value 1.01 | locus YDL040C, strain nat1, stronger effect = lower value 0.989 | locus YDL074C, strain BRE1, stronger effect = lower value 1 | locus YDL101C, strain DUN1, stronger effect = lower value 1 | locus YDL134C, strain PPH21, stronger effect = lower value 1.01 | locus YDL185W, strain tfp1, stronger effect = lower value 1.01 | locus YDL192W, strain arf1, stronger effect = lower value 1.01 | locus YDR001C, strain nth1, stronger effect = lower value 1 | locus YDR069C, strain doa4, stronger effect = lower value 0.985 | locus YDR101C, strain arx1, stronger effect = lower value 1 | locus YDR137W, strain rgp1, stronger effect = lower value 1.01 | locus YDR150W, strain NUM1, stronger effect = lower value 1 | locus YDR159W, strain sac3, stronger effect = lower value 0.984 | locus YDR162C, strain NBP2, stronger effect = lower value 0.973 | locus YDR195W, strain ref2 0.933 | locus YDR297W, strain sur2, stronger effect = lower value 0.992 | locus YDR318W, strain mcm21, stronger effect = lower value 1.02 | locus YDR334W, strain swr1, stronger effect = lower value 1 | locus YDR335W, strain msn5, stronger effect = lower value 0.997 | locus YDR388W, stronger effect = lower value 1.01 | locus YDR392W, strain spt3, stronger effect = lower value 0.997 | locus YDR502C, strain sam2, stronger effect = lower value 1 | locus YEL003W, strain gim4, stronger effect = lower value 0.997 | locus YEL037C, strain rad23, stronger effect = lower value 1.01 | locus YEL061C, strain CIN8 (second series), stronger effect = lower value 1.01 | locus YEL061C, strain CIN8, stronger effect = lower value 1 | locus YER015W, strain faa2, stronger effect = lower value 0.993 | locus YER016W, strain bim1, stronger effect = lower value 0.997 | locus YER110C, stronger effect = lower value 1.01 | locus YER111C, strain swi4, stronger effect = lower value 0.995 | locus YER155C, strain BEM2 (second series), stronger effect = lower value 0.994 | locus YER155C, strain BEM2, stronger effect = lower value 1 | locus YER167W, strain BCK2, stronger effect = lower value 1.01 | locus YFR010W, strain ubp6, stronger effect = lower value 0.997 | locus YGL078C, strain dbp3, stronger effect = lower value 1.01 | locus YGL086W, strain mad1, stronger effect = lower value 1.01 | locus YGL167C, strain pmr1, stronger effect = lower value 0.987 | locus YGL173C, strain kem1, stronger effect = lower value 0.982 | locus YGL227W, strain vid30, stronger effect = lower value 0.983 | locus YGL240W, strain doc1, stronger effect = lower value 0.982 | locus YGL248W, strain PDE1, stronger effect = lower value 1 | locus YGL253W, strain hxk2, stronger effect = lower value 0.993 | locus YGR078C, strain PAC10, stronger effect = lower value 0.991 | locus YGR135W, strain pre9, stronger effect = lower value 0.991 | locus YGR229C, strain SMI1, stronger effect = lower value 0.985 | locus YGR252W, strain gcn5, stronger effect = lower value 1.08 | locus YHR013C, strain ard1, stronger effect = lower value 0.975 | locus YHR027C, strain rpn1, stronger effect = lower value 0.997 | locus YHR030C, strain SLT2, stronger effect = lower value 1.01 and 0.987 | locus YHR079C, strain IRE1 (second series), stronger effect = lower value 1.01 | locus YHR079C, strain IRE1, stronger effect = lower value 0.983 | locus YHR094C, strain hxt1, stronger effect = lower value 1 | locus YHR129C, strain ARP1, stronger effect = lower value 1.01 | locus YHR142W, strain chs7, stronger effect = lower value 0.995 | locus YHR200W, strain rpn10, stronger effect = lower value 1.01 | locus YIL066C, strain RNR3, stronger effect = lower value 1.03 | locus YIL073C, strain SPO22, stronger effect = lower value 1.06 | locus YIL125W, strain kgd1, stronger effect = lower value 1 | locus YIR030C, strain dcg1, stronger effect = lower value 1 | locus YJL092W, strain hpr5, stronger effect = lower value 0.995 | locus YJL095W, strain BCK1 (second series), stronger effect = lower value 0.992 | locus YJL095W, strain BCK1, stronger effect = lower value 1.01 and 0.996 | locus YJL115W, strain asf1, stronger effect = lower value 0.999 | locus YJL129C, strain trk1, stronger effect = lower value 1 | locus YJL134W, strain LCB3, stronger effect = lower value 1.01 | locus YJL154C, strain vps35, stronger effect = lower value 1 | locus YJL164C, strain tpk1, stronger effect = lower value 0.991 | locus YJL166W, strain qcr8, stronger effect = lower value 0.99 | locus YJL168C, strain set2, stronger effect = lower value 1.02 | locus YJL187C, strain SWE1 (second series), stronger effect = lower value 1.02 | locus YJL187C, strain SWE1, stronger effect = lower value 0.997 | locus YJR043C, strain POL32, stronger effect = lower value 1.02 | locus YJR066W, strain TOR1, stronger effect = lower value 0.959
